About 8,600 (12%) of roughly 69,000 compounds showed an effect of 50% or more. The sample as a whole holds a higher share of strong results than the screen did.

Consider 68 molecules from ChEMBL document CHEMBL4513216, “Probing the Open Global Health Chemical Diversity Library for Multistage-Active Starting Points for Next-Generation Antimalarials” (ACS Infect Dis, 2020).

This assay deals with Plasmodium berghei. As to the kind of experiment: Screen against P. berghei liver stage (PbLuc), transformed with Luciferase, at 10uM. The format is functional, HepG2. Conditions: tested at 10 uM.
For the molecule `Cc1cccc(NC2CCN(C(=O)Nc3ccccn3)CC2)n1`, the INHIBITION is reported as 28.8%.
`CC(C)CC(=O)N(C)CC(=O)Nc1ccc(Br)cn1`: the INHIBITION amounted to 29.7%.
As for `COc1ccc(C)cc1C(C)NC(=O)Cn1ccc(=O)n(C)c1=O` (stereo not drawn), the INHIBITION is listed as -25.9%.
Regarding `Cc1cccc(CN2CC[C@@H]3[C@@H]2CCN3Cc2cccs2)n1`, the INHIBITION was found to be 33.1%.
On to `CCc1ncncc1C(=O)NCCNc1ncnc2sccc12`, for which the INHIBITION was 41.3%.
With `O=C(O)[C@]12CCCN(Cc3ccco3)C[C@H]1CN(c1ncccn1)C2`, the INHIBITION is 42.6%.
For `COC(=O)N1CCC(NC(=O)c2cc(S(N)(=O)=O)ccc2C)CC1` the value was 14.6%; for `Cc1ccc(Cc2cnc(NC(=O)C3CNC(=O)N3)s2)cc1F` (stereo not drawn), 55.5%.
For `CCn1nc(C)c(S(=O)(=O)Nc2ccccc2C(=O)OC)c1C`, the INHIBITION was determined as 29.7%.
As for `CCCn1cc(CN2CCCC2c2nccc(CN(C)C)n2)cn1` (stereo not drawn), the INHIBITION was found to be 25.6%.
For `Cc1cccc(=O)n1CCCNc1ncnc2c1CCNCC2` the value was -1.98%; for `CN(Cc1cccc(C#N)c1)C(=O)C1CC(c2cccc(F)c2)=NO1` (stereo not drawn), 8.38%.
Take `Fc1cccc(N2CCOC3(CCCN(c4cnccn4)C3)C2)c1` (stereo not drawn): the INHIBITION came to 41%.
For `CC(C)(Oc1ccc(C(N)=O)cc1)C(=O)N(CCC#N)C1CC1`, the INHIBITION was found to be 23.3%.
For `CN(C)C(=O)CN1CCC2(CCN(S(C)(=O)=O)CC2)C1=O` the value was 18.6%; for `Cn1cc(CN2CCCC3(CCCCN3S(C)(=O)=O)C2)cn1` (stereo not drawn), 18.3%; for `OC(CN1CCN(Cc2cc(F)ccc2F)CC1)C1CC1` (stereo not drawn), -6.11%.
For `Cc1nc(CCNCc2c(C)nn(C)c2N2CCOCC2)cs1` the value was -1%; for `Cc1ccc(S(=O)(=O)NC[C@H]2OC[C@@H](NCc3ccccn3)[C@@H]2O)cc1`, 38.9%.
For `CCCNC(=O)COc1ccc(-c2ccccc2)nc1` the value was -91.3%; for `CCc1ccc(CN2CCC3(CC2)CNC(=O)CO3)o1`, 33.7%; for `O=c1ccc2c(n1CC1CC1)CCC(NS(=O)(=O)C1CC1)C2` (stereo not drawn), 14.8%.
As to `CC(C)NC(=O)N(Cc1cc(O)nc2ccccc12)C(C)C`, the INHIBITION is given as -10.3%.
For `Cc1ccnc(CNC(=O)C2CC(=O)N(CCN(C)C)C2)c1` (stereo not drawn) the value was 8.41%; for `Cc1ccccc1N1CCCN(C(=O)CCCn2ccnc2C)CC1`, 75.4%.
For `Cc1ccccc1-n1nc(C)c(CN(C)C(C)Cc2ccccn2)c1C` (stereo not drawn) the value was 24%.
For `Cc1cccc(N2N=C(C(=O)NC(C)CCc3ccco3)CCC2=O)c1` (stereo not drawn), the INHIBITION is reported as 12.4%.
For `Cc1ccc(CN(Cc2ccncc2)C2CC(C)(C)NC(C)(C)C2)o1` the value was 7.05%.
Consider `COCc1cccc(CNCc2c(C(C)C)nn(C)c2N(C)C)c1`, for which the INHIBITION was determined as 50.8%.
For the molecule `Cc1cc(OCC(=O)N2CCCC2c2noc(C)n2)no1` (stereo not drawn), the INHIBITION amounted to 2.97%.
For the molecule `COc1ccc(-c2n[nH]cc2CN(C)Cc2nnc(C)o2)c(F)c1`, the INHIBITION amounted to 23.8%.
Take `CCNS(=O)(=O)c1ccc(C)c(C(=O)N(C)Cc2ccccc2C)c1`: the INHIBITION is 67.3%.
For `Cc1cc2c(=O)n3c(nc2s1)CCN(Cc1ccncc1)CC3` the value was 58.6%.
For `CNc1ncc(CN2CCC(CCc3ccccc3)CC2)cn1` the value was 67.5%; for `Cc1cc2n(n1)CC(CNCc1ccc(-n3ccnc3C)nc1)CN2` (stereo not drawn), -13.575%; for `COc1ccc2nnc(CCC(=O)Nc3nc(C)c(C)s3)n2n1`, 24.2%.
Take `CC(C)n1cnnc1CN(C)C(=O)c1cccnc1O`: the INHIBITION turned out to be 18.6%.
For `Oc1ccc(CCC2CCCCN2Cc2noc(C3CC3)n2)cc1` (stereo not drawn) the value was 26.5%.
`CN(C)c1nccnc1C1CCN(C2CCCCC2O)CC1` (stereo not drawn): the INHIBITION came to 17.4%.
For `CN1CCC2(C=C(C(=O)N3CCCC3)c3ccccc32)CC1` the value was 26.4%; for `CN(C)CCN1CCO[C@@H]2CN(C(=O)Cc3ccsc3)CC[C@@H]2C1`, 51.2%; for `CCCS(=O)(=O)N1CC(=O)N(Cc2ccccc2OC)CC(O)C1` (stereo not drawn), 41.1%.
For `CCOC(=O)CNC(=O)N1CCN(c2ncccn2)CC1` the value was 63.5%; for `CCn1cnnc1C1CCN(C(=O)c2cccc(-n3cccc3)c2)CC1`, 20%; for `CSc1ncnc(NCc2ccco2)c1C#N`, 9%.
For `CCC1(O)CCCN(c2ncnc3c2c(C)nn3C)C1` (stereo not drawn) the value was 13.7%; for `CCOCc1ccccc1NC(=O)NCC(C)(O)c1ccsc1` (stereo not drawn), 11%.
As to `COCCn1c(-c2cccc(OC)c2)cnc1NC(=O)NCC(C)C`, the INHIBITION came out at 25.1%.
For `CN(Cc1ccncc1)C1COC2(CCN(Cc3ccsc3)CC2)C1` (stereo not drawn) the value was 49.7%; for `Cc1nnc(CN2CCN(C(C)c3nc(C4CC4)no3)CC2)o1` (stereo not drawn), -33.7%.
Take `COc1ccc(Br)cc1SCCS(C)(=O)=O`: the INHIBITION was determined as 29%.
For `O=C(CCCNc1ncccn1)Nc1ccc(Cn2cncn2)cc1` the value was 45.9%; for `Cc1ccc(NC2CCN(C(=O)COCC(F)(F)F)CC2)nn1`, 53%; for `NC(=O)C1CN(C(=O)Nc2ccccc2N2CCCCCC2)CCO1` (stereo not drawn), -22.7%.
For `O=C(NC1CCCC1)C1Cc2nc(-c3ccsc3)sc2N1CC1CC1` (stereo not drawn) the value was -2.35%; for `CN1C[C@@H](N)C[C@H]1C(=O)N1CCC(Cc2ccc(F)cc2)CC1`, 58.1%; for `CCn1c(C(=O)N2CCN(CC(C)O)CC2)cc2ccccc21` (stereo not drawn), 35.7%.
`CN(Cc1cccc(F)c1)C(=O)c1cc2c([nH]c1=O)CCCC2=O`: the INHIBITION is 8.535%.
For `Cc1cnc(C(=O)N2C[C@H]3CN(Cc4nccs4)C[C@H]3C2)cn1` the value was 81.5%; for `CCNC(=O)N1CCC(OC)c2ccccc2N(CC(=O)NC)C(=O)C1` (stereo not drawn), 35.1%; for `COCCN(Cc1cnn(C)c1)C(=O)C1CCC(=O)N(C2CCCC2)C1` (stereo not drawn), 20.3%.
For `CN(C)C(=O)COCC1CN(Cc2cccs2)Cc2ncn(C)c21` (stereo not drawn) the value was -47.8%.
As for `CCN(c1ccc(C(=O)NCCCN2CCOCC2)cc1)S(=O)(=O)CC`, the INHIBITION amounted to -0.79%.
For `CCOCC1CN(C(=O)c2cnoc2C)Cc2cn(C)nc21` (stereo not drawn) the value was 51.2%; for `C[C@H]1C[C@H]2CN(C(=O)CCOc3ccccc3)CC[C@H]2O1`, 27.6%.
On to `COC(=O)c1ccc(Cn2cnc(C#N)n2)cc1`, for which the INHIBITION is on record as 6.23%.
For `Cc1nc2ccccn2c1CN1C[C@@H](CN2CCOCC2)[C@@H](CO)C1` the value was 12.8%; for `CC(C)c1ccc(OCCC(=O)N2CCCN(C(N)=O)CC2)cc1`, -4%.
